Screening data (PubChem BioAssay)
VACV mCherry inh: inhibitors of vaccinia virus infection (mCherry reporter signal); Potency, µM (top dose mostly 36.5 µM), for the others: at the highest dose activity change, negative = inhibition, most hits filed as inhibitors; Vaccinia virus mCherry reporter infection, fluorescence; actives 0.63% (n = 310,000); calls by dose curve; tested in A549 cells; also: nearly all actives have a fitted effect of over 35% in size
VACV Venus inh: vaccinia inhibition (Venus reporter) | Vaccinia virus Venus reporter expression, fluorescence | Potency, µM (top dose mostly 36.5 µM), for the others: at the top dose activity change, negative = inhibition, usual class: inhibitors | actives 0.46% (n = 330,000); calls by dose curve; tested in A549 cells; also: nearly all actives have a fitted effect of over 30% in size
MARV entry inh: Marburg virus entry inhibition; actives 1.8% (n = 300,000); Potency, µM (series often up to 37.8 µM), without a hit: at the highest dose activity change, negative = inhibition, hits mostly inhibitors; Marburg virus pseudotyped entry inhibition, cell reporter; calls by dose curve; tested in HEK293 cells
Lassa entry inh: inhibitors of Lassa virus binding or cell entry. AID 540256. Lassa virus pseudotype entry inhibition, cell reporter. actives 1.2% (n = 300,000). Potency, µM (highest dose often 37.9 µM), for the others: top-dose activity change, negative = inhibition, usual class: inhibitors; calls by dose curve; tested in HEK293 cells; also: nearly all actives have a fitted effect of over 50% in size
* = called active by the depositor; i = inactive; ? = inconclusive; . = not tested or not shown; ! = repeats disagree; [ ] = remark or other dose. In the library only some 2.5% were active in any assay of this set; here they are far more common. % is scaled to controls: 0 for no effect and ±100 for the full control effect; potency is read from the fitted curve at half-maximal effect.

SMILES	VACV mCherry inh	VACV Venus inh	MARV entry inh	Lassa entry inh
CNC(=O)c1ccsc1NC(=O)c1ccc(S(=O)(=O)N2CCCc3ccccc32)cc1	?	?	?	16µM*
CCCc1nc2cccnc2n1C1CCN(C(=O)Cn2nccc2C)CC1	-10%	-9%	.	.
CCn1c(-c2ccccc2F)nc2cc(NC(C)=O)cc(C(=O)N3CCCC3c3nccs3)c21 (stereo not given)	-10%	5%	.	.
CNCCc1ccccn1	-22%	-18%	5%	4%
CCOC(=O)Nc1ccc2c(c1)N(C(=O)CCN(CC)CC)c1ccccc1S2=O (stereo not given)	10µM*	?	?	18µM*
Cc1ccccc1OCCNc1cc(N2CCN(CCO)CC2)ccc1[N+](=O)[O-]	?	?	?	-26%
COc1ccccc1OCC(=O)Nc1nc(C)c(C)s1	44%	-10%	?	13µM*
COc1cc(Nc2c3c(nc4ccccc24)CCCC3)cc(OC)c1OC	?	?	4.5µM*	-19%[46.1 µM]
COCCCNC(=O)C[C@H]1C[C@H](C(=O)N2CCOCC2)[C@@]2(C)c3[nH]c4ccc(Cl)cc4c3CCN2C1=O	-29%	-16%	.	.
Nc1ccc(-c2ccc3ccccc3n2)cc1	.	.	6.3µM*	?
O=C(Nc1ccc(Cl)c(Cl)c1)c1ccc(Cn2cc(Cl)cn2)cc1	.	.	1%	.
CCCCn1cnc2cc(NCc3ccccc3Cl)ccc21	-14%	-11%	13µM*	?
Cc1ccc(OCCCCCCN2CCNCC2)cc1	-15%	-18%	14µM*	5%
C=CC[C@H](c1ccc(F)cc1)N(CC(C)C)S(=O)(=O)C=C	-51%	-71%	.	.
OC(c1ccc2c(c1)CN(Cc1c[nH]c3ccccc13)CCO2)c1ccccn1 (stereo not given)	-6%	-4%	.	.
Cc1ccc(Nc2cc(C)nn2-c2nc(C)cc(C)n2)cc1	-7%	?	?	?
CCCn1c(SCc2ccc(Cl)cc2)nc2c1c(=O)[nH]c(=O)n2C	.	?	-16%[46.1 µM]	16µM*
CCN(CC)CCNc1ccc(CO)c2sc3ccccc3c(=O)c12	-22%	?	11µM*	?
CCN1C(=O)NC(=O)/C(=C/c2cc(C)n(-c3sc(C)c(C)c3C#N)c2C)C1=O	i	-4%	?	?
O=C(c1cccc(Cl)c1Cl)N(Cc1ccco1)Cc1cccs1	25%	-3%	.	.
O=C1c2ccccc2S(=O)(=O)c2cc(C(=O)N3CCC(C(=O)N4CCCCC4)CC3)ccc21	?	1.4µM*	.	.
COc1cccc(-c2sc3ccccc3c2-c2ccc(OCCN(C)C)cc2)c1	14µM*	?	.	.
CCCN1C(=O)c2ccccc2NC1c1cc(OC)c(OC)c(OC)c1 (stereo not given)	-9%	-7%	-13%	-21%
OCCNc1ncnc2c1c(-c1ccccc1)c(-c1ccccc1)n2Cc1ccco1	1%	-1%	?	?
O=C(c1cnn2c(C(F)(F)F)cc(-c3cccs3)nc12)N1CCN(C(c2ccccc2)c2ccccc2)CC1	.	-8%	13µM*	?
SMILES	VACV mCherry inh	VACV Venus inh	MARV entry inh	Lassa entry inh
O=C(NCCc1nnc2n1CCN(Cc1ccc3c(c1)CCO3)CC2)c1ccco1	-8%	-9%	.	.
Cc1ccc(-n2cc(-c3ccccc3)c3c(=O)[nH]cnc32)cc1	?	-24%	-28%	15µM*
COc1cc2oc3ccccc3c2cc1N(CC(=O)N1CCCCC1)S(=O)(=O)c1ccc(C)cc1	.	-21%	14µM*	?
O=C(c1cnn2c1NC(c1ccc(Br)cc1)CC2C(F)(F)F)N1CCN(C23CC4CC(CC(C4)C2)C3)CC1 (stereo not given)	.	.	16µM*	2%
CCOC(=O)c1c(-c2ccccc2)csc1NC(=O)c1nn(CC)cc1Br	-4%	56%	10µM*	?
Cc1ccc(S(=O)(=O)n2nc(-n3c(C)ccc3C)c3c(F)cccc32)c2ccccc12	-13%	20%	11µM*	-20%[46.1 µM]
CCOC(=O)N1CCN(CC(=O)Nc2ccc(Oc3ccccc3)cc2)CC1	i	-11%	-27%	0.56µM*
COc1ccc(N2Nc3n[nH]c(N)c3N2)cc1	.	.	24%	21%
O=C1C=C(c2c(O)ccc3ccccc23)c2ccccc2C1=O	10µM*	11µM*	?	6.3µM*
C=CCNc1nc(-c2ccccn2)nnc1-c1ccccc1	28µM*	?	?	?
O=C(Cn1ncc(N2CCOCC2)c(Cl)c1=O)c1ccc(Cl)cc1	-22%	3%	?	?
Cc1ccc(N(CN2C(=O)[C@H]3CC=CC[C@@H]3C2=O)C(=O)c2ccco2)cc1Cl	.	.	-20%	.
COc1ccc(NC(C)C(=O)N/N=C/c2ccccc2OCc2cccc(Br)c2)cc1 (stereo not given)	-23%	-10%	?	11µM*
CCN1/C(=C/c2ccc3ccccc3[n+]2CC)C=Cc2ccccc21	.	41%	3.5µM*	5.6µM*
Cc1cccc(OCCCC(=O)Nc2ccc(Br)cc2)c1	-15%	-9%	11µM*	-4%
CC(C)n1cc(/C=C/c2cc[n+](C)cc2)c2ccccc21	?	126%	2.5µM*	?
CCC(=O)NC1=C(C#N)C2(CCCC2)Cc2ccccc21	.	-12%	7%	-1%
CCSc1nc(O)c([C@H]2OC(=O)c3c2ccc(OC)c3OC)c(=O)n1-c1ccccc1	.	.	0%	.
NCCCn1c(C(=O)c2ccc(Cl)cc2)c2ccc([N+](=O)[O-])cc2[n+]1[O-]	7.1µM*	?	.	.
CCN(CC)S(=O)(=O)c1ccc2oc(SCC(=O)NC3CC3)nc2c1	18µM*	?	5%	-2%
CC(C)c1c(C(=O)N(C)C2CCN(C)CC2)cnn1-c1nccc(-c2ccco2)n1	i	-9%	.	.
CN(C)S(=O)(=O)c1cc(NC(=O)CN2CCN(c3ccc(O)cc3)CC2)ccc1Cl	-13%	-3%	?	?
O=C(Nc1ccc2c(c1)oc1ccc(S(=O)(=O)N3CCCC3)cc12)C1CC1	?	?	-25%	12µM*
Cc1cc(C)cc(Nc2nc3ccccc3c(=O)[nH]2)c1	-10%	-20%	?	4%
Cc1nnc(SC(=O)N2c3ccccc3Sc3ccccc32)s1	10µM*	?	?	21µM*
CC1[C@H]2Cc3ccc(O)cc3[C@]1(C)CCN2CCc1ccccc1 (stereo not given in full)	-9%	-16%	.	.
CCOc1ccc(-c2cccc(NS(=O)(=O)c3cc([N+](=O)[O-])ccc3Cl)c2)nn1	10µM*	?	8%	-3%
N#C/C(C(=O)N1CCOCC1)=C1\S[C@H](Cc2ccccc2)C(=O)N1c1ccccc1	.	.	20%	.
